This excerpt belongs to a sample that is enriched for hits.
Pf Dd2 growth – Plasmodium falciparum Dd2 growth inhibition. P. falciparum Dd2 growth, SYBR Green, 72 h. Potency, µM (highest dose often 28.9 µM), for the others: at the highest dose activity, negative = inhibition, usual class: inhibitors. hit rate 4.3% among 120,000; active = well fitted inhibition curve with a large enough effect;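 note: plate controls were DMSO vehicle for no effect and reference drug for full effect; nearly all actives have a fitted effect of over 65% in size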
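Infected erythrocytes (Dd2, 0.3% parasitemia, 2.5% hematocrit final) are added to compound in RPMI-1640/Albumax II medium, grown 72 h at 37C in low oxygen, then lysed with saponin/Triton-X containing SYBR Green and read by fluorescence.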
Active calls of the source: *; i = inactive; ! = a repeat was not active; [ ] = another dose, or the depositor's remark. Potency is the fitted concentration of half-maximal effect.

SMILES	Pf Dd2 growth
COc1ccc(-c2noc([C@@H]3C[C@H](NCc4ccc(N(C)C)cc4)CN3C)n2)cc1	13µM*
CCOc1ccc(C(=O)NCCn2cccc2-c2nc(-c3ccccc3)no2)cc1OCC	10µM*
CCCCN(CC)CCCNC(=O)c1cn(CC)c2ccc(S(=O)(=O)N3CCc4ccccc4C3)cc2c1=O	10µM*
CCCC1CCN(C(=O)c2coc(COc3ccc4ccc(OC)cc4c3)n2)C1 (stereo not drawn)	-21%
CCC(=O)N1CC(C(N)=O)C2(CCOCC2)C1 (stereo not drawn)	3%
Cc1cc(Cn2cc3c4c(cccc42)[C@H](CC(C)C)N[C@H](C(=O)NCc2ccccn2)C3)no1	13µM*
O=C(Nc1ncc(-c2cccc(F)c2)c2c1OCC2)c1ccncc1	i
CN(Cc1ccc(F)cc1)Cc1ccnn1C	10%[44.1 µM]
CCOc1ccccc1CN1CCN(c2ccnc(N)n2)CC1CCO (stereo not drawn)	i
CCN(CC)c1cc(CCC(=O)NCCCN2CCN(C)CC2)ccn1	13%
O=C(NCc1ccc(Cl)cc1)c1ccn2cncc2c1	i
Cc1ccc(C2NC(=O)N(CC(=O)Nc3ccc(F)cc3)C3=C2C(=O)OC3)cc1 (stereo not drawn)	i
CCCCNc1ncc(C(=O)O)c(C)n1	7%
Cc1nc2c(c(-c3ccc(O)cc3)n1)CN(Cc1ccccn1)CC2	6%[44.1 µM]
CCCN1CCc2[nH]cnc2C12CCN(Cc1ccc(C3CCCCO3)o1)CC2 (stereo not drawn)	-10%
Cc1ccc(Nc2ccnc(N3CC4CCC(C3)N4CC(F)(F)F)n2)cc1	10µM*
O=C(c1cccc(Cl)c1)N1CCC2(C1)C(=O)N(CCc1ccccc1)c1ccccc12 (stereo not drawn)	7.9µM*!
Cc1ccc(CN2CCC(CNC(=O)Nc3ccc(C)c(C)c3)C2)cc1 (stereo not drawn)	-5%
CN(C)c1cc(N2CCCC(NC(=O)c3ccoc3)C2)ncn1 (stereo not drawn)	i[5.79 µM]
CC(C)CCNC(=O)N1CCC2(CC1)C(=O)N(C)c1ccccc12	-15%
O=C(O)C[C@@H]1CCN(C(=O)c2cccs2)C[C@@H]1CCN1CCN(c2ccc(F)cc2)CC1	-5%
c1ccc(CN2CCNc3cc(-c4cccnc4)ncc3C2)cc1	-12%[44.1 µM]
Cc1cc(C)cc(NC(=O)c2cc(S(=O)(=O)N3CCCCC3)c[nH]2)c1	28%
CC(C)NC(=O)N[C@H]1C[C@@H](C(=O)N[C@H](Cc2c[nH]c3ccccc23)C(N)=O)N(C(=O)c2cccn2C)C1	8%
Cc1ccccc1Cn1c2ccccc2c2cnn(CC(=O)NC3CCCCCC3)c(=O)c21	12%
SMILES	Pf Dd2 growth
COc1ccc(CCN2C(=O)c3[nH]nc(-c4ccccc4O)c3C2c2ccccc2)cc1 (stereo not drawn)	8.9µM*
Cc1cc2nc3n(c(=O)c2n1CC(=O)N1CCN(c2ccccc2F)CC1)CCCCC3	i
Cc1ccc(CN2CCc3oc(C)c(C(=O)N4CCC(C(N)=O)CC4)c3C2)cc1	-20%
O=[S+]([O-])(c1cccs1)N1CC(Oc2ccc3c(c2)OCO3)C1	-9%
Fc1ccccc1OCCC1CCNC1 (stereo not drawn)	-8%
CCOCCOC1CCN(C(=O)c2ccc(OC)nc2)CC1	34%
COc1ccc(-c2cc(N3CCC(NC(=O)c4cc(C)cc(C)c4)C3)n[nH]2)cc1 (stereo not drawn)	i
CCOc1ccccc1CN1CCCCCCNC(=O)[C@@H]2CCC[C@@H]21	2.8µM*
Clc1ccc2nc(-c3ccc(Br)o3)c(Nc3ccc4c(c3)OCCO4)n2c1	i
Cc1noc(C)c1-c1cc2c(c(-c3cccc(CO)c3)c1)C(=O)N(C)C2=O	i
CC(C)N1CCN(C(=O)CCC[C@@H]2[C@H]3CCCN4CCC[C@@H](CN2C(=O)c2ccccc2)[C@@H]34)CC1	-21%
CCC(CC)C(=O)N1CCC2(CC1)C(=O)N(C)c1ccccc12	i
COc1ccc(CNC(=O)c2cc3cn(C(C)C)cc3s2)cc1	i
Cc1ccc(-c2cccc(C(=O)N3CCCC(O)(CN4CCCC4)C3)c2)o1 (stereo not drawn)	11µM*
O=C(CC1COCCN1C(=O)c1ccc2nccnc2c1)N1CCCC1 (stereo not drawn)	19%
COC(=O)[C@H](Cc1ccc(OC)cc1)NC(=O)[C@@H]1CN(C(=O)NC(C)C)CCN1C(=O)C1CCCCC1	-3%
COc1cccc(C(=O)N2CCC(c3nn(Cc4ccccc4)c(=O)[nH]3)CC2)c1	i
CCNC(=O)N1CCCC(Cc2ncc(C)n2CC2CC2)C1 (stereo not drawn)	i
COCc1cc(=O)n(CC(=O)Nc2ccc(C)cc2C)c(N2CCOCC2)n1	-4%
Cn1cccc1CN1CCCN(S(=O)(=O)c2ccccc2)CCC(=O)NCC1	-28%
COc1cc(C)cc(C(C(=O)O)N2CCN(c3cnccn3)CC2)c1OC (stereo not drawn)	-3%
CCc1cccc(C)c1Nc1c(-c2cccc(O)c2)nc2cnccn12	8.9µM*
O=C(NCCCN1CCCC1=O)C1Cn2cccc2C(=O)N1Cc1ccccc1 (stereo not drawn)	19%
CC(=O)N[C@H]1CN(C(=O)c2ccccc2C(F)(F)F)C[C@@H]1C1CC1	-6%
CCN(CC)c1cc(CCC(=O)O)ccn1	53%
SMILES	Pf Dd2 growth
Cc1noc(C)c1[S+](=O)([O-])N1CCC(N2Cc3ccccc3C2=O)CC1	-20%
Cc1cc(C)n(Cc2ccc(C(=O)N3CCC(N4C[C@H](O)C[C@H]4C(=O)NC4CCCCC4)CC3)o2)n1	5µM*
CC(C)(C)C(=O)N1CCN(c2nc3ncccc3o2)CC1	-11%[44.1 µM]
CS(=O)(=O)NC[C@H]1Cn2c(-c3ccc4c(c3)OCCO4)cnc2CO1	i
CCc1cccc(NC(=O)c2ccc3c(c2)N(C)C2CCCN2C3=O)c1 (stereo not drawn)	-7%
O=c1c(S(=O)(=O)c2ccccc2)cn(Cc2ccccc2)c2cc(N3CCCC3)c(F)cc12	-5%
Cc1cccn2c(CC(=O)N3Cc4[nH]cnc4CC3C(=O)O)cnc12 (stereo not drawn)	2%
COCCNC(=O)c1ccc(-n2c(-c3ccccc3)cc3c2CCCCC3)cc1	-21%
O=C(CC1=C2CCCCC2NC1=O)NC1CCCC1 (stereo not drawn)	-18%
COc1ccc(NC(=O)Nc2ccc(C)n(CC(=O)Nc3cccc(C)c3)c2=O)cc1	-16%
CN(C)c1nc(NC2CC(c3cc(=O)[nH]c(C4CC4)n3)C2)ncc1F (stereo not drawn)	i
Cc1ccncc1-c1c(C)nn2c1N(Cc1ccc(C(=O)O)cc1)CCC2	i
CCOc1ccc(C(=O)NCC(c2ccc3c(c2)OCO3)N2CCN(c3ccc(F)cc3)CC2)cc1 (stereo not drawn)	11µM*
Cc1ccc(Cl)cc1NC(=O)c1oc2ccc(S(=O)(=O)N3CCCCCC3)cc2c1C	5%
O=C(NCCc1nc(-c2cccnc2)n[nH]1)C1NCCc2[nH]cnc21 (stereo not drawn)	-3%
COc1ccc(C(=O)N2Cc3ccccc3CC23CCCN(C(=O)CN)C3)cc1 (stereo not drawn)	-18%
COc1cccc(C(=O)N2CCCC2c2nc(C3CCOCC3)no2)c1 (stereo not drawn)	7%
CCc1nc2c(c(-c3ccc(O)cc3)n1)CCN(Cc1ccccc1C(F)(F)F)CC2	1.8µM*
Cc1noc([C@@H]2CN(C(=O)c3ccc4cc[nH]c4c3)C[C@H]2CO)n1	i
CCC(C)NC(=O)C1CCC(CNS(=O)(=O)c2cccc3nsnc23)CC1 (stereo not drawn)	0.79µM*
Cc1ccc(C)c(N2CCN(S(=O)(=O)c3cc(Br)cc4c3N(C(=O)C3CC3)CC4)CC2)c1	49%

Screens deposited in PubChem by National Center for Advancing Translational Sciences (NCATS).
